Here are results for 13 molecules from PubChem BioAssay.

The nature of assay [1]: compounds binding Alexa647 anti-His antibody – biochemical, small-molecule microarray, 635 nm fluorescence, artefact control for SMM control protein annotation, primary screen (AID 1128).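 Also: score merges feature fluorescence with signal-to-noise for each printed compound spot.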 The note with it: higher = more signal.
Assay [2] relates to Human papillomavirus type 1a E7 protein (residues 1-88). As to the kind of experiment: HPV1a E7 small-molecule binders, primary screen, biochemical, small-molecule microarray, residues 1-88, 635 nm (AID 1129). The note with it: small-molecule microarray binding, fluorescence 635 nm; higher = more signal.
The target in assay [3] is Focal adhesion kinase 1 (Homo sapiens) (UniProt Q05397). As to the kind of experiment: PTK2 protein binding on printed compound slides – biochemical, small-molecule microarray, 635/667 nm fluorescence, BSA, DTT, primary screen (AID 1130).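 Also: composite of spot emission at 667 nm and signal to noise over triplicate slides.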 The note with it: 635 nm fluorescence, higher = more signal.
Focal adhesion kinase 1 (Homo sapiens), sequence (Q05397 whole entry, looked up): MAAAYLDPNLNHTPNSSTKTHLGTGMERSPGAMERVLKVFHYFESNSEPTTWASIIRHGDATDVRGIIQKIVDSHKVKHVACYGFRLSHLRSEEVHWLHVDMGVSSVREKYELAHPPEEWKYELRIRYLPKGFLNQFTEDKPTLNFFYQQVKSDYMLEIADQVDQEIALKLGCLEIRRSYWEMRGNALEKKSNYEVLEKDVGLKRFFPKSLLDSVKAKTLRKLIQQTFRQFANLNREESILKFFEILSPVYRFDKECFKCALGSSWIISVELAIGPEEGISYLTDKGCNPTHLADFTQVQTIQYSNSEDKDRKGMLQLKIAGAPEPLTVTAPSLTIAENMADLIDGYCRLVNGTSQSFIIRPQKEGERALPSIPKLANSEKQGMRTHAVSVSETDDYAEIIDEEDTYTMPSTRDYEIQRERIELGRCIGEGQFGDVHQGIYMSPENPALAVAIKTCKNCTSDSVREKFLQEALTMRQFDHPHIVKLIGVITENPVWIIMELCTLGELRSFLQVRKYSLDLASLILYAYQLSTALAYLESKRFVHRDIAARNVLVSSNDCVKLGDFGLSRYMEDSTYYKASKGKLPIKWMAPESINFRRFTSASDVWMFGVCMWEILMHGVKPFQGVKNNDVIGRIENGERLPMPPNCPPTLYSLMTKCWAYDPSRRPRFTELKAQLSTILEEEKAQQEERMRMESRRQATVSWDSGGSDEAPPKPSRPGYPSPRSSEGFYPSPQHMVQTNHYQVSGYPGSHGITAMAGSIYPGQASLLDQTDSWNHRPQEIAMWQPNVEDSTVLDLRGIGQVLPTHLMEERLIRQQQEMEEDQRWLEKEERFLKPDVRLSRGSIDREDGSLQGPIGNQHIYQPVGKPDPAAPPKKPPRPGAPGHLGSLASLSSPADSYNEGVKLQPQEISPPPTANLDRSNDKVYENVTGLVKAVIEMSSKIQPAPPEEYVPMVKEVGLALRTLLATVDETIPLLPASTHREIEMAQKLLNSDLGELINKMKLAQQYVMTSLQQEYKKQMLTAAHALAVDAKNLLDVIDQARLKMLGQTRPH
For assay [4], the system named is Fibrinogen (Alexa647-labelled). As to the kind of experiment: Alexa647-fibrinogen binding to printed small molecules – biochemical, small-molecule microarray, 635/667 nm fluorescence, artefact control for SMM control-protein annotation, profiling panel (AID 1131).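 Also: z-score merges 667 nm fluorescence with per-spot signal-to-noise over triplicate slides.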 The note with it: fibrinogen-A647 binding fluorescence, higher = more signal.
Assay [5] deals with Follistatin (Homo sapiens) (UniProt P19883). As to the kind of experiment: FST protein binding to printed compounds – biochemical, small-molecule microarray, 635/667 nm fluorescence, primary screen (AID 1132). The note with it: 635 nm fluorescence, higher = more signal.
Follistatin (Homo sapiens), sequence (P19883 whole entry, looked up): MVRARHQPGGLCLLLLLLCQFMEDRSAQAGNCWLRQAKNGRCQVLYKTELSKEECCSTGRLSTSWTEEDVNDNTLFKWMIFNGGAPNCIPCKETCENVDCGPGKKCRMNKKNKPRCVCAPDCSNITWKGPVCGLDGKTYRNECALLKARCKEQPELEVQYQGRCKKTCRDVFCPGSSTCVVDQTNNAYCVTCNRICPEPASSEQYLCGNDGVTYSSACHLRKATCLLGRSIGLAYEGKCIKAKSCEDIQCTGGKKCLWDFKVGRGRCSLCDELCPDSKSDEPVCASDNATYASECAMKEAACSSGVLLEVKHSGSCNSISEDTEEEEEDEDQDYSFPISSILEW
Assay [6] concerns the target Fibroblast growth factor 2 (Homo sapiens) (UniProt P09038). As to the kind of experiment: basic fibroblast growth factor binding to printed compounds – biochemical, small-molecule microarray, 635/667 nm fluorescence, primary screen (AID 1133). The note with it: FGF2, fluorescence 635/667, higher = more signal.
A short description of assay [7]: JC-1 mitochondrial potential readout, lung cancer cells – cell-based, A549, JC-1 fluorescence, basal, 24 h, 100 nL, profiling panel (AID 1138).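 Also: A549 lung adenocarcinoma cells under basal conditions with no added stimulus; test concentration not given here.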 The note with it: higher = more signal.
In the next assay the test system is Lefty1. As to the kind of experiment: Lefty1 protein binding to printed compounds – biochemical, small-molecule microarray, 635/667 nm fluorescence, primary screen (AID 1139). The note with it: fluorescence 635/667, higher = more signal.
For assay [8], the system named is wheat germ agglutinin (Triticum aestivum), Alexa647-labelled. As to the kind of experiment: Alexa647-WGA lectin binding to printed small molecules – biochemical, small-molecule microarray, 635/667 nm fluorescence, artefact control for SMM control-protein annotation, profiling panel (AID 1140).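 Also: score merges 667 nm feature emission with signal to noise over triplicate slides.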 The note with it: WGA-A647 binding, 635 nm fluorescence, higher = more signal.

In assay [9] the target is Luciferin 4-monooxygenase (Photinus pyralis) (UniProt P08659). As to the kind of experiment: inhibition of purified Photinus pyralis luciferase – biochemical, luminescence, purified enzyme, 2006 set, primary screen (AID 1141).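 Also: cell-free assay with purified firefly luciferase at 100 ng per well in PBS; test concentration not given here.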 The note with it: purified firefly luciferase, SteadyGlo luminescence, 30 min; higher = more signal, called active from +8 up or from −8 down.
Luciferin 4-monooxygenase (Photinus pyralis), sequence (P08659 whole entry, looked up): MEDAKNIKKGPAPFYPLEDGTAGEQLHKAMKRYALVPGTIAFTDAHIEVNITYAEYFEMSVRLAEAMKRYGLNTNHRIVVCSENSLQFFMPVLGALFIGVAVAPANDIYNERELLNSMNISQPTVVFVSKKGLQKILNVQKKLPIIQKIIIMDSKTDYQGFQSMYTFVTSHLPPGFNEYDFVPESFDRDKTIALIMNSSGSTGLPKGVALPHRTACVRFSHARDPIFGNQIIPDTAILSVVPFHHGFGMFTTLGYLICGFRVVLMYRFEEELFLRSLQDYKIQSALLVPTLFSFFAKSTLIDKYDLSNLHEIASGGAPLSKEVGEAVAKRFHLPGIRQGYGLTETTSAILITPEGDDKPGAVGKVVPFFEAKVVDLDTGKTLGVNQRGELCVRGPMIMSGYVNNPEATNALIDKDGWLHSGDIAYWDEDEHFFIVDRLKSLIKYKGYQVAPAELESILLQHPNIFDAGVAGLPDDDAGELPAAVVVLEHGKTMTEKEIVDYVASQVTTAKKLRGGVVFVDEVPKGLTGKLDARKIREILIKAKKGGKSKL

Calls of active or inactive are those of the source.

Fibroblast growth factor 2 (Homo sapiens), sequence (P09038 whole entry, looked up): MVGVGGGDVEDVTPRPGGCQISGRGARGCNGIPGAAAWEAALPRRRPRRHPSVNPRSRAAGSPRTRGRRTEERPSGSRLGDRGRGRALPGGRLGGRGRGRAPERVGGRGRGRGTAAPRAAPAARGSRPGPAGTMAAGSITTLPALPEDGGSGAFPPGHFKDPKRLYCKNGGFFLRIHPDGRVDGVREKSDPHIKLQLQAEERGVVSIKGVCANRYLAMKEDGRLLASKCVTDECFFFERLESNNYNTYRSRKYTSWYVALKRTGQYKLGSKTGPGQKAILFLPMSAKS

Consider `O=C1O[C@@H](c2ccccc2)[C@@H](c2ccccc2)N2[C@@H](c3ccc(OCCO)cc3)[C@]3(C(=O)Nc4ccc(C#CC5=CCCCC5)cc43)[C@@H](C(=O)N3CCCCCCC3)[C@H]12`, for which the composite z-score is 1.41 in assay [1]; 1.23 in assay [2]; 1.55 in [3]; 0.772 in assay [4]; 1.39 in [5]; 1.09 in [6]. For the same molecule, the composite z-score came to 1.55 in the assay with Lefty1 and 1.46 in assay [8]. For the same molecule, the z-score was -1.02 in [7] and -1.13 (inactive) in assay [9].
In the case of `Cc1ccc(C2C3C(=O)CC4C(=O)N(c5ccccc5)C(=O)C4C3CN2S(=O)(=O)c2ccc(C)cc2)cc1` (stereo not given), the composite z-score in [1] was 1.16; in assay [2], 1.24; in assay [3], -0.177; in [4], 0.403; in [5], 0.24; in assay [6], 0.294. Besides, the composite z-score with Lefty1 was found to be 0.0507; in assay [8], 0.912. For the same molecule, the values for the z-score in [7] and in [9] were -0.112 and 0.732 (inactive), respectively.
As for `CCCCCCCCCCC(O)C1C=CC2C(=O)NC(=O)C2N1Nc1ccc(Cl)cc1Cl` (stereo not given), the composite z-score is 0.997 in assay [1]; 0.186 in assay [2]; 0.459 in assay [3]; 0.331 in [4]; -0.184 in [5]; -0.942 in assay [6]. The composite z-score is -1.14 with Lefty1 and 0.117 in assay [8]. Also, the values for the z-score in assay [7] and in [9] were -0.863 and -0.836 (inactive), respectively.
Regarding `Cc1ccc(S[C@]2(C(=O)O)CC(=O)N(Cc3ccccc3C(F)(F)F)[C@@H]2c2ccc(CO)cc2I)cc1`, the composite z-score was 0.275 in assay [1]; 0.0179 in assay [2]; -0.0066 in assay [3]; 0.0184 in assay [4]; 0.0699 in [5]; 0.511 in [6]. Further, the composite z-score in the assay with Lefty1 was -0.781; in assay [8], 0.75. In addition, the z-score is 0.348 in assay [7] and -0.499 (inactive) in assay [9].
Regarding `CC(C)Cc1ccc(CN2CC[C@@H](N)C2)cc1`, the composite z-score in [1] is -0.273; in assay [2], -1.63; in assay [3], -0.0574; in [4], -0.0978; in assay [5], -0.304; in assay [6], -0.847. In addition, the composite z-score is 0.0735 in the assay with Lefty1 and -0.314 in assay [8]. For the same molecule, the z-score in [7] is 1.85; in assay [9], 0.824 (inactive).
For `C[N+](C)(C)CCCCCCNC(=O)[C@H]1C[C@H]2C(=O)N[C@@H](Cc3ccccc3)C(=O)N2[C@H]1c1cccc(OCCO)c1`, the composite z-score in assay [1] was determined as 0.357; in [2], 0.69; in [3], 0.118; in assay [4] it was 0.22; in assay [5], 1.16; in assay [6], 1.83. The composite z-score in the assay with Lefty1 is 1.4; in assay [8], -0.046. The z-score in assay [7] is -0.585; in assay [9], 0.0538 (inactive).
Consider `C=CC[C@]1(C(=O)NCc2ccccc2)N=C(c2ccc(OCCCO)cc2)O[C@H]1c1ccccc1CN=[N+]=[N-]`, for which the composite z-score was 1.25 in assay [1]; 1.21 in assay [2]; 0.112 in assay [3]; 1.02 in [4]; 1.31 in [5]; 1.09 in assay [6]. Besides, the composite z-score in the assay with Lefty1 worked out at 0.497; in assay [8], 0.666. For the same molecule, the z-score in assay [7] was 1.22; in assay [9], -0.238 (inactive).
As to `O=C(O)[C@H]1C[C@H]2C(=O)N3CCC[C@H]3C(=O)N2[C@H]1c1ccc(O)cc1`, the composite z-score in [1] was 0.0617; in [2], -0.94; in assay [3], -0.222; in assay [4] it was -1.83; in assay [5] it was -0.374; in [6] it was -0.879. The composite z-score is -0.801 with Lefty1 and -0.842 in [8]. Further, the values for the z-score in assay [7] and in assay [9] were 1.62 and -2.53 (inactive), respectively.
For the molecule `CCN(CC)c1ccc(N2CC=CC34O[C@@H]5/C=C\CCC(C)OC(=O)C5[C@H]3C(=O)N(CCCCCO)[C@@H]4C2=O)cc1` (stereo not given in full), the composite z-score in [1] was -0.117; in [2] it was -0.886; in assay [3], -0.336; in assay [4], -0.899; in [5] it was -0.614; in assay [6], -0.48. For the same molecule, the composite z-score in the assay on Lefty1 is -0.978; in assay [8], 0.208. Also, the z-score was 0.105 in [7] and -0.659 (inactive) in assay [9].
As for `COc1cc(CO)cc(I)c1O[C@H]1C=C(C(=O)NCCO)C[C@@H](N(C(=O)c2cc3ccccc3oc2=O)C2CCCCCC2)[C@@H]1O`, the composite z-score is 0.0786 in assay [1]; -0.832 in assay [2]; -0.314 in [3]; 0.138 in assay [4]; 0.625 in assay [5]; 1.32 in assay [6]. The results for the composite z-score (with Lefty1; in assay [8]) were 0.803 and 0.972, respectively. Moreover, the z-score in assay [7] was -1.79; in assay [9] it was 0.93 (inactive).
As to `COCC(=C=CC[C@H](O)c1cccc(OCCO)c1)CCO`, the composite z-score was -0.115 in assay [1]; 0.0665 in assay [2]; -0.0436 in assay [3]; -0.535 in [4]; 1.32 in assay [5]; 0.131 in assay [6]. In addition, the composite z-score was 1.48 in the assay with Lefty1 and -0.262 in assay [8]. For the same molecule, the z-score in assay [7] was -0.0195; in assay [9], 0.415 (inactive).
For the molecule `CCCCC(=C=CC[C@@H](O)c1ccc(CO)o1)CCO`, the composite z-score in assay [1] is 1.05; in assay [2], 0.0355; in [3] it was -0.347; in assay [4], -0.313; in assay [5] it was 1.14; in [6] it was 1.13. The composite z-score in the assay on Lefty1 worked out at 1.08; in assay [8], 0.55. Besides, the values for the z-score in [7] and in assay [9] were 0.622 and -2.51 (inactive), respectively.
For the molecule `COc1ccc(-c2cc3c(c(Cc4ccccc4)n2)[Si](C(C)C)(C(C)C)OC3)cn1`, the composite z-score was -0.356 in [1]; -0.875 in assay [2]; -0.0985 in [3]; -0.827 in [4]; -0.108 in assay [5]; -0.328 in assay [6]. Besides, the composite z-score in the assay on Lefty1 was -0.0455; in assay [8] it was -0.351. In addition, the z-score in assay [7] is -0.687; in [9], 0.892 (inactive).
